Source: PubChem BioAssay
The list is not random: actives were taken first. Their share in the collection is about 0.9%.
TAR Tat displ – TAR RNA-Tat peptide displacers, HIV-1, primary screen, biochemical, FRET, FAM/TAMRA-labeled Tat; z-score (concentration not given with the values); HIV-1 TAR RNA, Tat peptide displacement FRET; hits give high values; 100,000 tested, 0.6% active; AID 1259389, 2018; active = z-score of 3 or more in at least 2 runs
CDC25B-CDK2 inh – primary biochemical HTRF screen for blockers of M-phase inducer phosphatase 2 binding to CDK2/cyclin A; AID 1259370, 2018; HTRF CDC25B-CDK2/CyclinA binding, anti-His/anti-Flag; hits give high values; P30305+P24941; z-score (concentration not given with the values); 94,000 tested, 0.72% active; in the data active = z-score above about 3.2
The depositor's hits bear a star; . = no result shown.

SMILES	TAR Tat displ	CDC25B-CDK2 inh
Cc1c(C(=O)O)sc2ncnc(NC3CCCC3)c12	0.65	.
CCn1c(SCC(=O)Nc2nnc(C)s2)nnc1-c1cc2ccccc2o1	5.11*	.
O=C(CC1(CC2=NS(=O)(=O)c3ccccc3N2)CCCC1)NCCc1cccs1	0.88	.
O=C1c2cccnc2C(=O)N1Cc1ccc(S(=O)(=O)N2CCN(c3ccccc3F)CC2)s1	-0.57	.
O=C1C(c2ccccc2)=C(Nc2ccc(F)cc2)c2ccccc21	0.45	-1.02
CC(=O)OC1CCC(C(=O)O)CC1 (centres undefined)	1.9	-0.59
O=C1COc2cc(-c3c(N4CCCCC4)c(=O)c3=O)ccc2N1	1.4	.
COc1ccc(C(=O)CSc2nnc(-c3ccco3)c(-c3ccco3)n2)cc1	20.2*	-1.2
CC(C)n1cnc2cc(NCc3ccco3)ccc21	0.19	7.83*
Cc1ccc(CNS(=O)(=O)c2ccc3c(c2)oc(=S)n3C)cc1	-0.04	.
CC1O[P+]2(OC1C)OC(C)C(C)O2 (centres undefined)	.	5.15*
COc1ccc(CCn2c(C)c3c(C)nn4cc(-c5ccc(C)o5)cc4c3c2C)cc1OC	34.7*	8.04
CCCCN(C)CCNS(=O)(=O)c1cc(Br)cc2c1N(C(=O)CC)CC2	.	0.85
O=C(Nc1ccc2c(c1)OCCO2)C1CCN(S(=O)(=O)c2ccc3[nH]c(=O)ccc3c2)CC1	1.18	.
Cc1ccc(S(=O)(=O)Nc2ccc(Cl)c3cccnc23)cc1	2.26	0.07
CCN1C(=O)c2cccc3c(NC(=O)c4ccc(Cl)s4)ccc1c23	.	16.1*
Cc1ccc(Nc2cc(N3CCN(S(=O)(=O)c4ccc(C)cc4C)CC3)nc(C)n2)cc1	1.12	0.8
CCOC(=O)c1ccc(N2CCCCC2)c(N)c1	.	-0.16
COc1ccc(Nc2nn(-c3ccccc3)c3c2C(=O)CCC3)cc1	-0.17	-1.41
CC(C)=CC[C@@H](O)C1=CC(=O)c2c(O)ccc(O)c2C1=O	34.2*	.
Cc1ccc(S(=O)(=O)Nc2ccc3c(c2)ncn3-c2ccccc2)cc1	.	-0.26
O=C(NNC(=O)c1ccc(Cl)cc1Cl)c1ccc(OC(F)(F)F)cc1	.	-1.37
Cc1ccc(-c2c(C(F)(F)F)nn3c(NCc4ccccn4)cc(C)nc23)cc1	-0.19	-1.9
COc1ccc(Cn2cc(C(=O)c3ccc(F)cc3)c(=O)c3cc(OC)ccc32)cc1	0.76	1.13
COc1cc(C2NC(=O)c3c(sc4c3CCN(C)C4)N2)ccc1O (centres undefined)	-8.13	-0.03
SMILES	TAR Tat displ	CDC25B-CDK2 inh
CCSc1nnc(Cn2c(=O)sc3ccccc32)n1-c1ccccc1	.	-0.92
COc1ccc(-c2noc(-c3nnn(-c4ccc(OC)cc4)c3N)n2)cc1	1.02	.
O=c1[nH]c2ccc(NCc3cc(Br)ccc3OCc3ccccc3)cc2[nH]1	-3.08	13*
c1ccc(-c2nc3ccccn3c2Nc2ccc3c(c2)OCCO3)nc1	0.03	-0.63
O=C1C=C(NCCc2ccccc2)CC(c2ccco2)C1 (centres undefined)	24*	-0.39
Cc1ccc(NS(=O)(=O)c2cc3[nH]c4c(c3cc2C)C(=O)CCC4)cc1	-0.82	.
CCOc1cc(C2C3=C(CCCC3=O)NC3=C2C(=O)CCC3)cc(Cl)c1O	0.23	15.8*
COC(=O)Cn1c2ccc(Cl)cc2c2nc3ccccc3nc21	0.17	19.3*
O=C(C1=C(O)C(=O)N(CCCn2ccnc2)C1c1ccc(Cl)cc1)c1ccco1 (centres undefined)	-1.12	-3.7
CCCc1nn2c(=O)cc(CSc3nc(-c4ccco4)nc4cc(=O)[nH]n34)nc2s1	0.67	.
CCOc1ccc2nc(NC(=O)c3nc(S(=O)(=O)CC)ncc3Cl)sc2c1	2.25	0.8
CSc1nc(N)nc2sc3c(O)cc(=O)[nH]c3c12	11.1*	6.46
Cc1ccc(Cl)c2c1NC(=O)C2(O)CC(=O)c1ccccc1 (centres undefined)	0.17	16.8*
COC(=O)c1cc(-c2cccs2)nc2c1c(=O)nc(SCC(=O)N(C)C1CCCCC1)n2C	0.69	.
Cc1cccc(OCc2cc(=O)n3ccsc3n2)c1	0.91	-1.09
O=C1c2c(O)cccc2Cc2cccc(O)c21	25*	.
c1cc(CNc2ccc3c(c2)OCO3)ccn1	0.91	0.08
CCOC(=O)CC1(NC(=O)NCc2c(C)nn(C)c2C)CCCCC1	1.46	.
O=c1cc(-c2ccccc2)nc2nc(-c3ccco3)[nH]n12	6.53*	-0.39
Cc1ccc(S(=O)(=O)c2nc(-c3ccc(F)cc3)oc2S(=O)(=O)C(C)C)cc1	1.19	-3.97
COc1ccc(C2CC(=O)Nc3nc(N)[nH]c(=O)c32)cc1 (centres undefined)	0.84	1.19
NC1(C(=O)O)CCSCC1	.	-1.29
Cc1ccc(C)n1-c1cc(C(=O)O)cc(C(=O)O)c1	17.3*	0.35
